# Assay outcomes deposited in PubChem by National Center for Advancing Translational Sciences (NCATS).
# D1 agonist: human D1 receptor agonism; P21728; HEK293 T-REx D1 cells, calcium flux, agonist mode; activation, % at 2 µM; 360,000 compounds, 1% hits; AID 504660; also: 0% is about no effect
#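 Inducible HEK293 T-REx D1 cells, force-coupled to calcium signalling, were plated at 4000 cells/well with tetracycline and held overnight at 30 C. After no-wash calcium dye loading, compound-evoked calcium rise over 180 s flagged agonists.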
# Epigenetic derep: regulators of epigenetic silencing causing reporter derepression in mouse cells; murine LDR cells, GFP reporter derepression, 30 h; 280,000 compounds, 0.2% hits; Potency, µM (top dose mostly 53.9 µM), for the others: top-dose GFP activation, most hits filed as activators; active = well fitted activation curve with a large enough effect; also: potency is read from the fitted curve at half-maximal effect; % of control where 0% means no effect; nearly all actives have a fitted effect of over 60% in size
#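 In this reporter-derepression format, murine cells bearing a silenced integrated CMV-GFP locus incubate with test compound (30 h, 37 C), then are washed and imaged; fluorescent objects of 20–120 um count as induced cells.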
# D1 antagonist: blocks dopamine activation of the human D1 receptor. HEK293 TREx D1 cells, calcium flux, dopamine EC80; hits give low values. 360,000 compounds, 3.2% hits. P21728. activity change, negative = inhibition, % at 10 µM; in the data active = activity change below about -30%; also: % is scaled to controls: 0 for no effect and ±100 for the full control effect
#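 Inducible Hek293 Trex D1 cells (tetracycline, overnight, 30 C). Calcium dye 30–90 min RT. Antagonist mode: EC80 dopamine added after 180 s compound read.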
# TRHR enhancer: allosteric enhancers of human TRH receptor | enhancement, % at 2 µM | 360,000 compounds, 0.66% hits | AID 493056 | P34981 | TRHR cells, fluo-8 calcium fluorescence, EC20 TRH enhancement; in the data active = enhancement above about 30%; also: 0% is about no effect
# Target sequence (P34981 whole entry, looked up): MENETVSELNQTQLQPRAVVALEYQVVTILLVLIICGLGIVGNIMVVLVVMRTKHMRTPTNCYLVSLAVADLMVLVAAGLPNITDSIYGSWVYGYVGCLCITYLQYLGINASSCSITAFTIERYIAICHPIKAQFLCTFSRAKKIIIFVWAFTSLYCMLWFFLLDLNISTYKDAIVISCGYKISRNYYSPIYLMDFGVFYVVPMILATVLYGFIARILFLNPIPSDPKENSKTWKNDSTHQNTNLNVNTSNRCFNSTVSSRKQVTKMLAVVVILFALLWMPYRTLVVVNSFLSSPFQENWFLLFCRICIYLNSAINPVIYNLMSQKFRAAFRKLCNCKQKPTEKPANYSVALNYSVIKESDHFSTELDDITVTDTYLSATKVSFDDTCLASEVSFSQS
#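 TRHR-expressing cells loaded with fluo-8 calcium dye were read kinetically (ex 480/em 530) during compound addition, then stimulated with an EC20 of TRH (10 nM final). Enhancement of the Gq-mediated intracellular calcium response was scored.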
# D1 PAM: human D1 dopamine receptor positive modulation | 360,000 compounds, 0.036% hits | AID 504651 | potentiation, % at 10 µM | HEK293 TREx D1 cells, calcium flux, dopamine EC20 potentiation; in the data active = potentiation above about 30%; also: 0% is about no effect
# TRHR agonist: TRH receptor (human) agonism; P34981; TRHR cells, calcium flux fluo-8, FDSS agonist mode; activation, % at 2 µM; 360,000 compounds, 0.18% hits; AID 493084; also: 0% is about no effect
#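 Steps: seed TRHR cells overnight; add fluo-8 no-wash Ca dye, RT 30 min–1.5 h; record 10 s baseline; pin-transfer compounds; monitor fluorescence 1 cycle/s for the agonist window. Calcium increases flag candidate agonists.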
# * marks the source's active call; other numbers are inactive results; ? = inconclusive; nt = not tested or not shown; ! = not active in a repeat; [ ] = remark or other dose. Compounds with a hit are over-represented: about 4.6% of the library has one in this group of screens. Rule as the data show it, unless noted: active = activation above about 30%; inactive = the rest.
SMILES,D1 agonist,Epigenetic derep,D1 antagonist,TRHR enhancer,D1 PAM,TRHR agonist
Cc1ccc(Cl)cc1N1CCN(c2ncnc3onc(-c4ccc(F)cc4)c23)CC1,0.6,0.0%,-35.8*,-5.2,-6.5,2.7
N#C/C(=C/c1ccc(Cl)cc1)c1nc(-c2ccc(Br)cc2)cs1,1.8,0.0%,-6.7,-3.1,-2.6,0.8
CC(C)(C)OC(=O)N1CCC(c2c(C(=O)Nc3ccc4c(c3)OCCO4)cnn2-c2ccc(F)cc2F)CC1,3.0,0.0%,-35.4*,22.8,3.5,0.1
COc1ccc2cc3cc(C(=O)N4CCN(c5ccccc5F)CC4)oc3nc2c1,1.9,3.7%,2.7,-1.6,3.0,-0.1
O=c1cc(-c2ccc(F)cc2F)[nH]c2ccc(F)cc12,nt,-4.3%[96.6 µM],nt,nt,nt,nt
C=CCc1ccc(OCCCNCc2ccccc2)c(OC)c1,6.2,nt,-12.7,3.2,-9.8,0.2
COc1ccc(/C=C/c2nnc(NC(=O)CSc3ccc(C)cc3)s2)cc1,10.3,3.3%,21.9,5.8,4.8,1.3
COc1ccc(-n2nc3c(N4CCC(C(=O)NCc5ccccc5C)CC4)nnc(C)c3c2C)cc1,75.5*!,0.7%,-2.5,-14.0,12.5,-0.1
CCOC(=O)c1c[nH]n(-c2ccccc2)c1=O,1.1,-1.3%,-15.2,0.3,-5.2,0.3
NC(=O)CC(NC(=O)Cc1ccc(Br)cc1)c1ccc(NCCN2CCCC2)c([N+](=O)[O-])c1 (centres undefined),-0.5,nt,-0.8,1.7,-3.4,0.3
CC(=O)Nc1ccc(NC(=O)CSc2nnc(NC(=O)C3CC3)s2)cc1,1.1,nt,-23.1,0.7,-9.5,0.6
O=S(=O)(NCc1ccc2c(c1)OCO2)c1cccc2cccnc12,8.4,0.0%,-51.6*,1.3,3.8,0.4
O=C1C2C(c3cccc(/C=C/c4ccccc4)c3)CC=CC2C(c2ccc3ccccc3c2)N1Cc1ccccc1 (centres undefined),5.1,-2.0%,-42.1*,-1.9,-2.4,0.1
CCc1ccccc1NC(=O)c1nn(-c2ccc(C)cc2)c(=O)c2c1c1ccccc1n2C,2.1,9.6%,-33.3*,25.1,-2.9,-0.8
Cc1nc(NCc2ccccc2)c2cc[nH]c2n1,5.5,1.1%,-33.9*,8.1,-1.9,0.0
CC12CCC(C(=O)Nc3nccs3)(OC1=O)C2(C)C (centres undefined),0.4,-4.6%,-31.1*,3.1,-2.1,0.3
O=C(NC1=NCCS1)c1cccc(S(=O)(=O)N2CCc3ccccc32)c1,7.2,-1.3%,-1.4,-9.6,2.2,0.1
CC(=O)c1ccc(OC(=O)c2ccc(Br)o2)cc1,59.5*,0.6%,-16.3,0.3,-4.0,-2.0
c1coc(-c2nc3cc4ccccc4cc3nc2-c2ccco2)c1,5.3,nt,4.9,1.0,-3.6,0.2
CCOCCCN(Cc1ccco1)S(=O)(=O)c1csc(C(N)=O)c1,1.2,nt,-49.9*,-1.9,-8.6,0.2
Cc1nc(C)c(C(=O)NCc2ccc(Cl)cc2)o1,4.4,3.7%,-61.5*,-2.3,-1.3,0.4
COC(=O)CN1C(C(=O)c2ccccc2)=C(OC(=O)c2ccc(F)cc2)c2ccccc2S1(=O)=O,-0.5,-4.3%,-78.2*,-7.5,-1.3,1.2
COc1cccc(NC(=O)Cn2c(=O)n(CC(=O)NCc3ccc(C)cc3)c(=O)c3sccc32)c1,4.4,0.0%,-17.5,-10.2,-0.7,2.8
Cc1ccc(S(=O)(=O)N2CCC3(CC2)OCCO3)cc1,20.1,nt,-31.5*,3.7,-2.9,0.9
Cc1cc(C)c(CSc2nnc(C)n3c2cc2occc23)c(C)c1,-0.4,4.0%,14.1,-7.7,3.2,0.8
SMILES,D1 agonist,Epigenetic derep,D1 antagonist,TRHR enhancer,D1 PAM,TRHR agonist
Cc1ccc(Cl)cc1N1CCN(c2nc3ccc(C(=O)c4ccccc4)cc3n3cnnc23)CC1,4.1,0.7%,1.9,4.0,-1.4,0.7
COc1ccc(C(C)=O)cc1COC(=O)c1c(C)noc1C,0.3,2.8%,-43.7*,-1.2,-5.2,-0.3
COc1ccc(CNc2nc3ccccc3n2C)c(OC)c1,11.8,3.7%,-40.2*,-5.0,-4.4,-0.9
CC(=O)c1ccc(NC(=O)C[n+]2ccccc2)cc1,1.2,nt,-30.5*,18.4,-1.9,0.0
CCOC(=O)C(Cc1cc(C(C)=O)ccc1OC(C)C)C(=O)OCC,-1.4,-5.6%,-34.1*,-18.5,-2.0,-1.4
CC(=C/c1ccccc1)/C=N/n1c(C)n[nH]c1=S,1.9,nt,-22.1,32.3*,-4.8,0.5
CSc1ncc(C(=O)Nc2cc(C)cc(C)c2)c(-c2ccccc2)n1,0.4,9.5%,10.0,-6.3,-0.7,0.7
CC1CC(C)(C)Nc2ccc(OC(=O)c3ccco3)cc21 (centres undefined),12.3,?,-13.3,4.4,-6.7,-0.7
CCOC(=O)OCC1OC(C#CC(C)(C)C)C=CC1OC(=O)OCC (centres undefined),nt,0.0%[10.1 µM],nt,nt,nt,nt
COC(=O)c1ccc(CSCc2ccc(C#N)cc2)cc1,8.1,nt,-35.1*,-11.0,-11.8,-0.9
COC(=O)c1ccc(CSc2ncnc3ccccc23)o1,4.0,-1.0%,18.1,0.0,0.4,-0.2
Cc1cc(OCC(=O)NC(C)C)cc(C)c1Cl,6.1,-0.8%,-31.5*,0.3,-4.6,-1.1
COc1ccc(NC(=O)Nc2ccccc2OCc2cc(=O)n3ccccc3n2)c(OC)c1,-0.9,-3.4%,-16.3,-5.5,-3.2,-0.6
Cc1cccc(NC(=O)Cn2nnc(C(=O)Nc3ccccc3Br)c2N)c1C,7.2,0.0%,-2.8,7.7,-5.4,2.0
O=C1CC(c2ccsc2)c2ccc3ccccc3c2N1 (centres undefined),2.6,4.6%,3.2,36.7*,3.0,-0.4
O=C(NCc1ccccc1)c1ccc(S(=O)(=O)N2CCCc3ccccc32)cc1,4.9,-1.1%,11.1,-5.9,-10.0,-0.2
Cc1ccc(NC(=O)c2ccccc2-c2ccccc2C(=O)O)cc1,0.3,2.4%,-16.1,-5.4,-6.8,0.0
COc1ccccc1C(=O)Nc1ccc(S(=O)(=O)NC2=NCCCCC2)cc1,2.6,-1.7%,-57.9*,1.3,-11.9,-0.2
CCCCCCCCCCCCCCCCCC(=O)NCCc1ccc(O)c(O)c1,nt,11.2µM*,nt,nt,nt,nt
Cc1nn(C)c(NC(=O)c2ccccc2Cl)c1Cl,0.6,nt,-37.6*,-5.1,-5.8,0.2
Cc1ccc(NC(=O)CN(C)C(=O)Cn2c(=O)oc3ccccc32)cc1,0.3,nt,-0.7,31.2*,-1.1,1.6
COC(=O)/C=C/S(=O)(=O)c1ccc(NC(C)=O)cc1,2.2,-2.1%,7.8,33.1*,-1.3,0.6
